{"source": "PubChem BioAssay (Tox21)", "note": "Results filed as inconclusive are left out. A call without a number means that no potency is given here. Calls of active or inactive are those of the source. Calls come from the whole dose curve; as a rule, active = well fitted inhibition curve with a large enough effect in the repeat runs; inconclusive = weak or mixed curves; inactive = no such curve, though single readings can be large or run the other way. Where a SMILES comes first, the peptide text is derived from it. [ ]: non-standard residue; d: D form. pGlu = O=C1CC[C@@H](C(=O)O)N1"}
{"target": "Cytochrome P450 2C9 (Homo sapiens) (UniProt P11712)", "sequence (P11712 whole entry, looked up)": "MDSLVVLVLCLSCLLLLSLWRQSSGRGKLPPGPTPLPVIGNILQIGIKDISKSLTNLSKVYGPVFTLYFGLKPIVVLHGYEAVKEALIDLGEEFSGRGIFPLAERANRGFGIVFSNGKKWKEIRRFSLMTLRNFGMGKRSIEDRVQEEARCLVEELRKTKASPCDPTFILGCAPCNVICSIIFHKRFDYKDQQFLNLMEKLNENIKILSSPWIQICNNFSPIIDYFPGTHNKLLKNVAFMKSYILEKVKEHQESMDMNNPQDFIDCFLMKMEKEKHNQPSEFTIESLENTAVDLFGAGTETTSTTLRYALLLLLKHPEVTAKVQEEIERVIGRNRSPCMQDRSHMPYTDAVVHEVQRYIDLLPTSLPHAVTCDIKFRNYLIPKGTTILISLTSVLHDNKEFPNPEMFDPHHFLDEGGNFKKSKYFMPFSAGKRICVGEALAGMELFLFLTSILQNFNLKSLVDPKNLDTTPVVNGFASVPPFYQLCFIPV", "test": "Cytochrome P450 Family 2 Subfamily C Member 9 (CYP2C9) small molecule antagonists: luciferase reporter qHTS assay (AID 1671198); note: nearly all actives have a fitted effect of over 50% in size; note: potency is the fitted concentration of half-maximal effect", "settings": "P450-Glo CYP2C9 enzyme assay, luciferin luminescence; series mostly up to 115 µM", "description": "U.S. Tox21 Program National Center for Advancing Translational Sciences [NCATS] U.S. Environmental Protection Agency [EPA] National Institutes of Environmental Health Sciences [NIEHS] National Toxicology Program [NTP] U.S. Food and Drug Administration [FDA] Tox21 Assay Overview: Cytochrome P450 (CYP) enzymes are membrane-bound hemeproteins that play a key role in metabolism of drugs and xenobiotics. Evaluation of the effect of chemicals on CYP isozymes is useful to minimize the adverse drug reactions and toxicities in drug development process. Tox21 chemicals were tested for their effect on CYP enzyme activities by using P450-Glo (TM) screening systems (Promega Corporation, Madison, WI). These systems provide a luminescent method containing proluciferin substrates and are converted to luciferin products by CYP isozymes. The luciferin products formed are detected with a luciferin detection reagent, and the amount of light produced is proportional to CYP activity. P450-Glo (TM) CYP2C9 screening system (Catalog. No. V9790) was used to detect the compounds that interfere in CYP2C9 activity.\nTox21 Assay Protocol Summary: Two ul of enzyme-substrate mix was dispensed into medium binding white/solid 1536-well plates (Greiner Bio-One North America Inc., Monroe, NC) using a BioRaptr Flying Reagent Dispenser (FRD, Beckman Coulter, Brea, CA). […] The assay plates were incubated at room temperature for 10 min. Then 2 ul of NADPH regeneration solution was added to each well of the assay plates using an FRD and incubated at 37C for 1 h. The reaction was stopped by adding 4 ul of detection reagent using an FRD and after 20 min incubation at room temperature the luminescence signal was measured using a ViewLux plate reader (Perkin Elmer, Shelton, CT). Data were expressed as relative luminescence units."}
{"smiles": "CC(C)CCCO", "Potency": "inactive"}
{"smiles": "O=S(=O)(O)c1cccc2c(S(=O)(=O)O)cccc12", "Potency": "70.9 µM (active)"}
{"smiles": "CC1=NN(c2cccc(S(=O)(=O)O)c2)C(=O)C1", "Potency": "inactive"}
{"smiles": "C=CC(=O)OCCCl", "Potency": "inactive"}
{"smiles": "C=C(C)C(=O)OCC1CCCO1", "note": "(stereo not given)", "Potency": "inactive"}
{"smiles": "CCCCS(=O)(=O)N[C@@H](Cc1ccc(OCCCCC2CCNCC2)cc1)C(=O)O", "Potency": "inactive"}
{"smiles": "COc1ccc2cc1Oc1cc3c(cc1OC)CC[N+](C)(C)[C@H]3Cc1ccc(cc1)Oc1c(OC)c(OC)cc3c1[C@@H](C2)[N+](C)(C)CC3", "Potency": "inactive"}
{"smiles": "CC12CCC(C(=O)C1=O)C2(C)C", "note": "(stereo not given)", "Potency": "inactive"}
{"smiles": "CN1[C@@H]2CC[C@H]1CC(OC(=O)C(O)c1ccccc1)C2", "note": "(stereo not given in full)", "Potency": "inactive"}
{"smiles": "O=S(=O)(O)c1cccc(S(=O)(=O)O)c1", "Potency": "inactive"}
{"smiles": "CCCn1cc[n+](C)c1C", "Potency": "inactive"}
{"smiles": "CNCCO", "Potency": "inactive"}
{"smiles": "Cc1nc(C2CCCCC2)c(-c2ccc(S(N)(=O)=O)c(F)c2)o1", "Potency": "3.47 µM (active)"}
{"smiles": "CC(C)(C)OC(=O)c1cccc(N)c1", "Potency": "32.6 µM (active)"}
{"smiles": "CC(COc1ccccc1)NN", "note": "(stereo not given)", "Potency": "inactive"}
{"smiles": "NC(=O)N1c2ccccc2CC(=O)c2ccccc21", "Potency": "inactive"}
{"smiles": "CCCCCCCCCC[N+](C)(C)[O-]", "Potency": "inactive"}
{"smiles": "C[N+](C)(CCOc1ccccc1)Cc1cccs1", "Potency": "inactive"}
{"smiles": "COc1c(N2CCNC(C)C2)c(F)cc2c(=O)c(C(=O)O)cn(C3CC3)c12", "note": "(stereo not given)", "Potency": "inactive"}
{"smiles": "O=Cc1cccc(Br)c1", "Potency": "40.9 µM (active)"}
{"smiles": "CCC(=O)OCc1ccccc1", "Potency": "inactive"}
{"smiles": "CN(C)CCN(C)CCN(C)C", "Potency": "inactive"}
{"smiles": "C[C@H]1[C@H](NC(=O)/C(=N/OC(C)(C)C(=O)O)c2csc(N)n2)C(=O)N1S(=O)(=O)O", "note": "(stereo in doubt)", "Potency": "inactive"}
{"smiles": "CN1CC(=O)N/C1=N/C(=O)Nc1cccc(Cl)c1", "Potency": "inactive"}
{"smiles": "Cc1ccc(C(=O)c2ccccc2)cc1", "Potency": "31.7 µM (active)"}
{"smiles": "Cc1ccc(-c2ccccc2C#N)cc1", "Potency": "15.5 µM (active)"}
{"smiles": "CC1=CC(=O)[C@H]2C[C@@H]1C2(C)C", "Potency": "inactive"}
{"smiles": "NC(=O)NC1N=C([O][Al])NC1=O", "note": "(stereo not given)", "Potency": "inactive"}
{"smiles": "O=[N+]([O-])c1cncn1CCN1CCOCC1", "Potency": "inactive"}
{"smiles": "CCC(C)(CCCC(C)C)OC(C)=O", "note": "(stereo not given)", "Potency": "inactive"}
{"smiles": "CCCCCCCCCCCCCCC(=O)O", "Potency": "inactive"}
{"smiles": "CCNC(=O)[C@@H]1CCCN1C(=O)[C@H](CCCN=C(N)N)NC(=O)[C@H](CC(C)C)NC(=O)CNC(=O)[C@H](Cc1ccc(O)cc1)NC(=O)[C@H](CO)NC(=O)[C@H](Cc1c[nH]c2ccccc12)NC(=O)[C@H](Cc1cnc[nH]1)NC(=O)[C@@H]1CCC(=O)N1", "note": "([pGlu]HWSYGLRP-NHEt)", "Potency": "inactive"}
{"smiles": "COc1cccc(OC)c1C(=O)N[C@@H]1C(=O)N2[C@@H]1SC(C)(C)[C@@H]2C(=O)O", "Potency": "inactive"}
{"smiles": "CC(=O)O[C@@]12CO[C@@H]1C[C@H](O)[C@@]1(C)C(=O)[C@H](O)C3=C(C)[C@@H](OC(=O)[C@H](O)[C@@H](NC(=O)OC(C)(C)C)c4ccccc4)C[C@@](O)([C@@H](OC(=O)c4ccccc4)[C@H]21)C3(C)C", "Potency": "inactive"}
{"smiles": "COc1cc(-c2ccc(=O)[nH]n2)ccc1OC(F)F", "Potency": "inactive"}
{"smiles": "[O-][n+]1cccc(CO)c1", "Potency": "inactive"}
{"smiles": "Cc1ncc(COP(=O)(O)O)c(C=O)c1O", "Potency": "inactive"}
{"smiles": "Cc1onc(-c2c(Cl)cccc2Cl)c1C(=O)Cl", "Potency": "17.4 µM (active)"}
{"smiles": "Cc1coc2ccccc2c1=O", "Potency": "inactive"}
{"smiles": "CCCCOCCOC(=O)CCCCCCCCC(=O)OCCOCCCC", "Potency": "35.6 µM (active)"}
